Growth data for 40 compounds are collected here from PubChem BioAssay (NCI).

The panel holds about 83,000 compounds, 20% with a hit somewhere; the sample as a whole holds those more often.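 A percent growth of 40 corresponds to 60% growth inhibition; 0 means no net growth; -100 means all cells died. Active threshold: below 10.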 Values without a mark were called inactive. The source made the active and inactive calls.

The subject of this assay is KM12 colon. Description: NCI-60 one-dose screen, 48 h (100 = growth as untreated, 0 = no growth, -100 = all killed). Particulars: 10 µM unless noted.
With `ClCCN(CCCl)C(c1ccccc1)c1ccc(Cl)cc1` (stereo not given), the growth is 89.5%. The value for `CCCCn1cc(C(=O)/C(C#N)=C/c2cc3ccccc3nc2Cl)c2cc(OC)ccc21` was 94.5%; that for `CCCCNCCc1ccccn1` was 102%. The value for `CC(=O)C1C(=O)N(C)C(=O)N(C)C1=O` was 107%. In the case of `CC1(C)N=C(N)N=C(N)N1c1cccc(C(=O)Nc2cccc(S(=O)(=O)F)c2)c1`, the growth was 102%. The value for `C[C@]12CC[C@@H]3C4=C(CC[C@H]3[C@@H]1CC[C@@H]2O)CC(=O)CC4` was 107%. Regarding `Oc1ccccc1OB(Oc1ccccc1O)N(CCCl)CCCl`, the growth is 69.4%. In the case of `NC(Cc1ccc2c(c1)OCO2)c1ccc2c(c1)OCO2` (stereo not given), the growth was 109%. For the compound `COc1ccc(-c2ccc(OC)c(OC)c2OC)cc1`, the growth is 29.2%. In the case of `CC[C@@]1(C2O[C@@H](C3O[C@@](O)(CC)[C@H](C)C[C@@H]3C)C[C@@H]2C)CC[C@H]([C@]2(C)CCC3(C[C@H](O)[C@@H](C)[C@@H]([C@H](C)[C@@H](OC)[C@H](C)C(=O)O)O3)O2)O1` (stereo not given in full), the growth is 20.6%. The result for `CC1(C)N=C(N)N=C(N)N1c1ccc(CCCCc2ccc(S(=O)(=O)F)cc2)c(Cl)c1` reads 22.4%; that for `COc1ccc(C2=NN(c3ccccc3)C(c3sc(N(CCCl)CCCl)nc3Cl)C2)cc1` (stereo not given), 81.4%. The value for `N#CC1c2ccccc2C=CN1C(=O)c1ccc(N(CCCl)CCCl)cc1` (stereo not given) was 98%. Take `CSc1ccccc1NP1(=O)OCC(C)([N+](=O)[O-])CO1` (stereo not given): the growth is 104%. In the case of `Cc1ccc(N)cc1[As]=[As]c1cc(N)ccc1C` (stereo not given), the growth is 65.7%.

Consider `C/C(=N/OC(=O)N(C)C)c1cc(Cl)ccc1Cl`, for which the growth is 106%. As for `CCC(C)[C@H]1O[C@]2(C=C[C@@H]1C)C[C@@H]1C[C@@H](C/C=C(\C)[C@@H](OC3C[C@H](OC)C(O[C@H]4C[C@H](OC)[C@@H](O)[C@H](C)O4)[C@H](C)O3)[C@@H](C)/C=C/C=C3\CO[C@@H]4[C@H](O)C(C)=C[C@@H](C(=O)O1)[C@]34O)O2` (stereo not given in full), the growth is -12.3% (active).

Turning to `CC1(C)N=C(N)N=C(N)N1c1ccc(CCCCc2ccc(S(=O)(=O)F)cc2)cc1`, the growth is 17.1%. As to `Cc1ccc(C(=O)C2CN(C)CCC2(O)c2ccc(C)cc2)cc1` (stereo not given), the growth is 109%. The value for `O=S(=O)(O)c1ccc(-c2ccc([As](=O)(O)O)cc2)cc1` was 105%; that for `O=C1NC(=O)C(CN2C(=O)C3(c4ccccc42)[C@H](Cl)C(=O)N3c2ccccc2)C(=O)N1` (stereo not given in full) was 86.3%; that for `O=[N+]([O-])c1cc([N+](=O)[O-])c(Cl)c(Cl)c1Cl` was 37.4%.

As for `C=CCC1(CC)C(=O)NC(=S)NC1=O`, the growth was 101%. The result for `C/C(=N/OC(=O)N(C)C)c1ccc(Cl)cc1Cl` reads 108%; that for `CCC[CH2][Sn]([CH2]CCC)([CH2]CCC)[O]C(=O)CC`, -93.2% (active). The result for `O=C(NCc1ccc([N+](=O)[O-])cc1)Nc1ccc(S(=O)(=O)F)cc1` reads 84.2%; that for `n1nc(-c2nonc2-c2nn[nH]n2)n[nH]1`, 118%. The value for `CNC(=O)Oc1ccccc1-c1ccccc1` was 102%; that for `CC1(C)N=C(N)N=C(N)N1c1ccc(OCCCCOc2ccc(S(=O)(=O)F)cc2)c(Cl)c1` was 9.69% (active); that for `CCCCOC(=O)c1ccccc1C(=O)O.CCCCOC(=O)c1ccccc1C(=O)O.[Cu+2]` was 105%. Consider `O=[N+]([O-])c1ccc2cnn(CSP(=S)(c3ccccc3)c3ccccc3)c2c1`, for which the growth was 63.7%. The result for `NC(=O)C(Cl)Cl` reads 110%; that for `CCN(CC)c1ccc(C=C2C(=O)NC(=S)NC2=O)cc1`, 96.8%. In the case of `Clc1ccc(SSC(Cl)(Cl)Cl)cc1`, the growth is 108%. On to `[O]=[Sn]([CH]1CCCCC1)[CH]1CCCCC1`, for which the growth was -94% (active). The result for `ClCCN(CCCl)c1nc(Cl)c(C2CC(c3ccccc3)=NN2c2ccccc2)s1` (stereo not given) reads 98.3%; that for `CC(=O)C1CCC2C3CC=C4CC(OC(=O)Cc5ccc(N(CCCl)CCCl)cc5)CCC4(C)C3CCC12C` (stereo not given), 106%; that for `Cc1ccccc1O`, 106%. `O=[N+]([O-])c1ccccc1N1CCNCC1`: the growth was 101%. The result for `CC(=O)Nc1ccc(C=C2C(=O)NC(=O)NC2=O)cc1` reads 112%.
